The panel holds about 83,000 compounds, 20% with a hit somewhere; the sample as a whole holds those more often.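 In brief: 96-well plates, 48 h treatment, single concentration, percent growth endpoint.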 Unmarked numbers belong to inactive results. Activity calls are given as the source filed them. Rule for the calls: active = growth percent below 10; inactive = the rest.

The test system of the test is MDA-MB-468 breast. In words: NCI-60 one-dose screen, 48 h (100 = growth as untreated, 0 = no growth, -100 = all killed). The note with it: 10 µM unless noted.
Take `COc1ccc(C(=O)C2C(C#N)C(C#N)C3c4ccccc4C=CN23)cc1` (stereo not given): the growth was 64.8%.

Consider `O=C(OCc1ccc2c(Br)cc(Br)c(O)c2n1)c1cc2ccccc2[nH]1`, for which the growth is -73.2% (active).

As for `CCCCCC/C=N/Nc1ccc([N+](=O)[O-])cn1`, the growth was 108%.

As to `O=C1C=C(SCCO)C(=O)c2ccccc21`, the growth was -42.6% (active).

`COc1ccccc1-n1cnc(N)c1C(=O)c1cc(OC)c(OC)c(OC)c1`: the growth is 39.3%.

Consider `CN(C)c1ccc2c(N(C)C)cc(N(C)C)nc2c1`, for which the growth was 7.64% (active).

As to `COc1ccc(Cn2c(Br)c3c(c2-c2cc(OC)c(OC)c(OC)c2)CCc2sc(N)nc2-3)cc1`, the growth was 16.3%.

In the case of `O=C(c1ccccc1)C1CCC1`, the growth was 110%.

For `CCN(C(=O)N1CCN(c2cc3c(cc2F)c(=O)c(C(=O)O)cn3C2CC2)CC1)c1nc(-c2ccccc2)cs1`, the growth was 13%.

For the molecule `Cc1ccc(/C=C/C(=N/N=C(N)N)c2ccccc2)cc1`, the growth is -6.79% (active).

In the case of `Clc1ccc2c(NCCNc3nc(N4CCCC4)nc4ccccc34)ccnc2c1`, the growth is -49.2% (active).

On to `CCCCCCCCCCCC(=O)OCCNC(=O)C[n+]1ccccc1`, for which the growth is 101%.

Regarding `CCOC(=O)c1ccccc1OC(=O)NNc1ccccc1`, the growth is 83.2%.

`COc1c(Cl)cc(Cl)c2ccc(C=C3C(=O)N(C)C(=O)N(C)C3=O)nc12`: the growth was 107%.

In the case of `COc1ccc(OC)c(NC(=O)c2sc3nc4c(cc3c2N)C(=O)CCC4)c1`, the growth was 37.5%.

As to `COc1cc(OC)cc(C(=O)Nc2cnc(Nc3ccc(N4CCOCC4)nc3)nc2Oc2ccc(C(F)(F)F)cc2)c1`, the growth was 81.1%.

As for `COCCNC(=O)Cc1cc(-c2ccc(Cl)cc2)n(-c2ccccc2)c1C`, the growth was 73%.

`COc1ccc2c(c1)c1nc3cc(C)c(C)cc3nc1n2CCN(C)C`: the growth was -2.58% (active).

For the molecule `O=C(Nc1ncc(Cc2ccccc2)s1)c1ccc2c(c1)OCCO2`, the growth is 28.2%.

For `CC/C=C\C[C@@H]1C/C=C2/C(=O)C=C[C@H]2C/C=C\CCCC(=O)O1`, the growth was -63.3% (active).

Turning to `CCOc1ccc(S(=O)(=O)c2ccc(C)cc2)c2c1no[n+]2[O-]`, the growth is 103%.

On to `CC1CCCCN1S(=O)(=O)c1ccc(CN=C=S)cc1` (stereo not given), for which the growth is 17.4%.

Consider `CCN(CC)CCC(CNc1ccnc2cc(Cl)ccc12)c1ccc(O)cc1` (stereo not given), for which the growth was 81.1%.

For the molecule `COc1cc2nccc(Oc3ccc(NC(=O)C4(C(=O)Nc5ccc(F)cc5)CC4)cc3)c2cc1OC(=O)c1ccc(N)cc1`, the growth was 59.3%.

Turning to `O=C1CC[C@H](c2ccc(O)c3c2C(=O)[C@@H]2O[C@@H]2C3=O)c2cccc(O)c21`, the growth is -64.8% (active).

Consider `COc1cc(/C=N/Nc2ccnc3cc(Cl)ccc23)cc(OC)c1O`, for which the growth was -72.1% (active).

On to `Cc1nc(-c2cc3ccccc3oc2=O)ccc1C(=O)/C=C/c1ccccn1`, for which the growth is 60.5%.

As for `Cn1c(COC(=O)NCCN2CCOCC2)nc2c(N3CCOCC3)nc(-c3ccccc3)nc21`, the growth is -69.1% (active).

On to `COC12CC(=O)C(C(C)=O)=C(O)C1(C)c1c(O)c(C)c(O)c(C(C)=O)c1O2` (stereo not given), for which the growth is 68.9%.

`O=C(Nc1ccc(Br)cc1F)c1cc(Cl)ccc1O`: the growth was -14.5% (active).

With `CC(C)C(=O)Nc1n[nH]c2cc(-c3cccc(NS(=O)(=O)C4CC4)c3)ccc12`, the growth was 21.6%.

In the case of `CN1CCN(c2ccc(Nc3nc(NCCNC(=O)c4ccc(F)cc4)c4sccc4n3)cc2)CC1`, the growth was 48.4%.

`Cc1ccc2nc(-c3ccc(OCC(=O)N=Nc4c(O)[nH]c5ccccc45)cc3)[nH]c2c1`: the growth is 60.6%.

On to `CC(=O)Nc1nonc1-c1nc2ccccc2n1Cc1ccc(C(C)(C)C)cc1`, for which the growth was 86.8%.

In the case of `CC(=O)Oc1cccc(OC(C)=O)c1OC(C)=O`, the growth is 97.6%.

With `CN1CCN(Cc2ccc(NC(=O)c3cncc(C#Cc4cnc(N)c5cnccc45)c3)cc2C(F)(F)F)CC1`, the growth is 6.98% (active).

Regarding `CCC(C)C1NC(=O)C(CCCCN)NC(=O)C(CCCCN)NC(=O)C(CC(C)C)NC(=O)C(CCCCN)NC(=O)C(C(C)CC)NC(=O)C(C(C)C)NC(=O)C(C(C)CC)NC(=O)C(CCCCN)NC(=O)C(CCCCN)NC(=O)C(C)NC(=O)C(CCCCN)NC(=O)C(CC(C)C)NC1=O` (stereo not given), the growth was 1.45% (active).

`NC1CCN(c2nc(Nc3cccc(C(F)(F)F)c3)c3c(=O)[nH]ccc3n2)CC1`: the growth is -77.2% (active).

As to `O=C(/C=C/c1ccccc1)CC(c1ccccc1)N1CCOCC1` (stereo not given), the growth was 92.4%.

On to `COc1ccc(NC(=O)[C@H](C)N)cc1C(=O)Nc1cccc(-c2cc(=O)c3c(OC)c(OC)c(OC)cc3o2)c1`, for which the growth is 58.5%.

The values are drawn from PubChem BioAssay (NCI).
